Sampled rows, rich in hits. Any-hit rate of the full collection: about 3.1%.
Env fusion inh = inhibitors of HIV Env-mediated cell fusion; HeLa-JRFL Env/CEM21 cell fusion, luciferase; inhibition, % at 12.3 µM; hit rate 1.1% among 360,000;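 active = mean replicate inhibition score of at least 50 and every replicate individually at or above 50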;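 note: 0% = plate neutral controls and 100% = maraviroc near 300 nM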
GSIS activator = primary screen for activators of insulin secretion dependent on glucose, INS-1E cells, GLuc reporter luminescence. activation, % at 16.6 µM. hit rate 0.61% among 370,000. AID 743287. INS-1E GLuc reporter insulin secretion, 2-3 h;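 active = lowest replicate activation of at least 40%, so every replicate reaches that level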;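 note: 0% = median of neutral control wells and 100% = median of IBMX positive control wells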
Statin myotox sup = suppressors of simvastatin-induced myotoxicity in C2C12 myotubes; ATP luminescence, 48 h; scaled: DMSO 0, geranylgeraniol control 100; rescue of ATP level, % at 7.49 µM; hit rate 0.78% among 330,000;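 active = mean ATP rescue above about 67%, or every replicate alone reaching that limit, limit read from the data, passing the limit was not always enough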;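 note: myotubes were challenged with 10 µM simvastatin during compound exposure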
EWS-Fli inh = inhibitors of EWS/Fli oncoprotein transcriptional activity; inhibition, % at 12.6 µM; A673 NR0B1-luciferase reporter, viability-normalised; hit rate 0.67% among 350,000; AID 651661;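 active = mean inhibition of at least 50% after viability correction, with every replicate also passing that limit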;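 note: firefly luciferase signal divided by Alamar Blue viability fluorescence both relative to DMSO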
miR-122 sensor = miR-122 inhibition in Huh7 cells | Huh7 miR-122 Renilla luciferase sensor, 48 h; neutral wells = 0, positive control = 100 | AID 602342 | activation (reporter increase), % at 12.5 µM | hit rate 0.3% among 340,000;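 active = mean replicate activation score at least 90 and every replicate individually at or above 90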;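 note: higher luciferase means less miR-122 activity so hits act as miR-122 inhibitors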
PAX8 inh HTS = inhibitors of PAX8 transcriptional activity in RMG-I cells; AID 652154; RMG-I TPO-luciferase reporter, SteadyGlo, 24 h; hit rate 1.2% among 360,000; inhibition, % at 12.6 µM;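 active = mean replicate inhibition at least 60% with every replicate also reaching 60%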;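 note: luciferase light reporting Pax8 driven TPO promoter activity; plate controls were median of neutral control wells for no effect and mitoxantrone controls for full effect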
Starred values were filed as active, the others as inactive; u = inconclusive; x = no result shown; [ ] = another dose, or the depositor's remark.

SMILES | Env fusion inh | GSIS activator | Statin myotox sup | EWS-Fli inh | miR-122 sensor | PAX8 inh HTS
C[C@@H]1CN([C@@H](C)CO)C(=O)c2cc(NC(=O)c3ccncc3)ccc2O[C@H]1CN(C)C(=O)Nc1ccc2c(c1)OCO2 | x | 26 | 15 | -3 | -5[16.7 µM] | x
COc1cc(O)c(C(CCN2CCCC2)c2ccc(N(C)C)cc2)c(OC)c1 (configuration not stated) | -71 | -8 | -3 | 7 | 9 | -4
Cc1nnn(-c2nonc2N)c1C(=O)N/N=C/c1cccc2ccccc12 | -33 | 86* | x | x | x | -11
COc1ccc(C(CCNCc2ccc(N(C)C)cc2)C(C)C)cc1 (configuration not stated) | 65* | x | x | 39 | x | 2
C[C@@H]1CN([C@@H](C)CO)C(=O)c2cc(NC(=O)Nc3ccc(C(F)(F)F)cc3)ccc2O[C@@H](C)CCCCO[C@H]1CN(C)Cc1ccc(C(F)(F)F)cc1 | 42[16.7 µM] | 21 | x | -3 | 0[16.7 µM] | u
Cc1ccc(S(=O)(=O)N(C)C[C@@H]2Oc3ccc(NC(=O)Cc4ccccc4)cc3CC(=O)N([C@@H](C)CO)C[C@@H]2C)cc1 | 45[16.7 µM] | 10 | -137 | -3 | -2[16.7 µM] | 21
O=C(c1ccc(CNS(=O)(=O)c2ccccc2)cc1)N1CCN(Cc2ccccc2)CC1 | 79* | x | -17 | x | -1 | x
C[C@@H]1CN([C@@H](C)CO)C(=O)c2cccc(NC(=O)CCCCCC(=O)Nc3ccccc3N)c2O[C@@H]1CN(C)C(=O)NC1CCCCC1 | x | 4 | x | 15 | x | 15
C=CCn1c(SCC(=O)Nc2ccc(-c3nc4ccc(C)cc4s3)cc2)nnc1-c1ccccc1 | x | 122* | 32 | x | -4 | x
COC(=O)[C@@H](Cc1ccccc1)NS(=O)(=O)N[C@H](Cc1ccccc1)C(=O)OC | -8 | -1 | -6 | -6 | -3 | 7
Cc1ccc2c(c1)COc1c3ccc(C(=O)O)cc3nn1-2 | -7 | 11 | 3 | 5 | -3 | 65*
C[C@H](NC(=O)C[C@H]1CC[C@@H]2[C@H](COC[C@H](O)CN2C(=O)Nc2ccccc2)O1)c1ccccc1 | x | -6 | -4 | -17 | 5[16.7 µM] | -3
Cc1ccc(Sc2ncnc3onc(C)c23)cc1 | x | x | 98* | x | 3 | x
CCOc1ccc(Nc2oc(-c3ccc(Cl)cc3)nc2C#N)cc1 | -84 | 73* | 2 | x | 11 | x
Cc1noc(C)c1NC(=O)N(C)C[C@H]1Oc2ncc(/C=C/c3ccccc3)cc2C(=O)N([C@H](C)CO)C[C@@H]1C | -31[16.7 µM] | 3 | 1 | -9 | -9[16.7 µM] | -5
CC(C(=O)N1CCCc2ccccc21)N1C(=O)c2ccccc2C1=O (configuration not stated) | x | x | 109* | x | -3 | x
O=S1(=O)C=C(N2CCCCC2)c2ccccc21 | x | x | 108* | x | -5 | x
CCCCCC(O)CCCC(=O)O (configuration not stated) | 9 | 6 | 9 | -11 | -1 | -11
COc1cc(C2C3=C(COC3=O)Oc3cc4c(cc32)OCO4)cc(OC)c1OC (configuration not stated) | -191 | -2 | x | 36 | 37 | 69*
C=CC1c2cc(OC)c(OC)cc2CC(C)N1Cc1ccc(OC)cc1 (configuration not stated) | -146[16.7 µM] | x | x | 56* | x | 12
CCN(CC)CC(C)(C)COC(=O)c1oc2ccccc2c1C | 8 | 12 | x | -6 | 9 | -1
O=C(CSc1cccc[n+]1[O-])Nc1cc(S(=O)(=O)N2CCOCC2)ccc1N1CCOCC1 | x | -5 | x | 8 | x | 87*
C[C@@H]1CN([C@@H](C)CO)C(=O)Cc2cc(NS(=O)(=O)c3ccc(F)cc3)ccc2O[C@@H]1CN(C)Cc1ccc(Cl)c(Cl)c1 | -5[16.7 µM] | 5 | 34 | 10 | -4[16.7 µM] | 2
CC1(C)Cc2nc(-c3ccccc3)nc(SCC(=O)N3CCOCC3)c2CO1 | 11 | -9 | 2 | x | 4 | 5
NC(c1csc(NC(=O)Nc2ccccc2)n1)C1CCCCC1 (configuration not stated) | 57* | 5 | -57 | -8 | -3 | -3
C=CCC[C@@H](Cc1ccc(F)cc1)C(=O)OC[C@@H](NC(=O)[C@H](CC=C)CC(=O)NCCO)C(C)(C)C | 102* | -14 | 0 | -3 | -5 | -1
O=S(=O)(c1ccccc1)N1CCCCN2[C@H](CO)[C@H](c3ccc(-c4ccccc4F)cc3)[C@H]2C1 | x | -19 | -2 | 14 | 8[16.7 µM] | 114*
CC[n+]1ccccc1/C=C/c1ccc(N(C)C)cc1 | u | -76 | x | 24 | -39 | 49
COc1ccc(S(=O)(=O)N(C)C[C@@H]2Oc3ccc(NC(=O)CCC(F)(F)F)cc3C(=O)N([C@H](C)CO)C[C@H]2C)cc1 | x | 17 | 6 | 1 | 4[16.7 µM] | 4
O=c1c2ccccc2sn1-c1ccccc1 | -60 | 256* | 22 | x | 4 | x

Assay outcomes: PubChem, Broad Institute
